PMC5540273 (PLoS ONE, 2017)

How the values were obtained:
Details in all cases: concentration: 1 μM, replicates: in singlicate; n = 1
FLT3-autoinhibited = test system: FLT3-autoinhibited
FLT3 = test system: FLT3
FLT4 = test system: FLT4
FRK = test system: FRK
FYN = test system: FYN
GAK = test system: GAK
GCN2(Kin.Dom.2,S808G) = test system: T1, GCN2(Kin.Dom.2,S808G)
T1 construct: gene EIF2AK4

GRK1 = test system: GRK1
GRK2 = test system: T2, GRK2
T2 construct: gene ADRBK1

GRK3 = test system: T3, GRK3
T3 construct: gene ADRBK2

GRK4 = test system: GRK4
GRK7 = test system: GRK7
GSK3A = test system: GSK3A
GSK3B = test system: GSK3B
HASPIN = test system: T4, HASPIN
T4 construct: gene GSG2

HCK = test system: HCK
HIPK1 = test system: HIPK1
HIPK2 = test system: HIPK2
HIPK3 = test system: HIPK3
HIPK4 = test system: HIPK4
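Note: KINOMEscan kinase panel screen.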

Row | SMILES | %Inh (FLT3-autoinhibited) | %Inh (FLT3) | %Inh (FLT4) | %Inh (FRK) | %Inh (FYN) | %Inh (GAK) | %Inh (GCN2(Kin.Dom.2,S808G)) | %Inh (GRK1) | %Inh (GRK2) | %Inh (GRK3) | %Inh (GRK4) | %Inh (GRK7) | %Inh (GSK3A) | %Inh (GSK3B) | %Inh (HASPIN) | %Inh (HCK) | %Inh (HIPK1) | %Inh (HIPK2) | %Inh (HIPK3) | %Inh (HIPK4)
1 | O=C(NOCC1CC1)c1ccc(F)c(F)c1Nc1ccc(I)cc1Cl | 0% | 0% | 1% | 0% | 0% | 0% | 0% | 0% | 0% | 0% | 0% | 0% | 0% | 0% | 30% | 0% | 0% | 0% | 0% | 0%
2 | CCCCCc1nc2c(N)ncnc2n1CCCCC [SKF-97255] | 0% | 0% | 0% | 0% | 0% | 0% | 4% | 38% | 0% | 6% | 21% | 0% | 0% | 34% | 2% | 26% | 43% | 0% | 13% | 1%
3 | C[C@@H](Oc1cc(-n2cnc3ccc(NC(=O)NC(C)(C)C)cc32)sc1C(N)=O)c1ccccc1Cl [GSK346294] | 0% | 0% | 1% | 10% | 6% | 0% | 0% | 0% | 0% | 34% | 0% | 0% | 18% | 21% | 1% | 0% | 9% | 0% | 26% | 0%
4 | CN1c2ccc(NCc3ccc(F)cc3)cc2-c2c(cnn2C)S1(=O)=O | 24% | 12% | 0% | 10% | 12% | 0% | 0% | 11% | 0% | 0% | 0% | 0% | 22% | 0% | 37% | 8% | 6% | 0% | 0% | 0%
5 | O=c1cc(N2CCOCC2)nc2n(Cc3cccc(F)c3)ccn12 [GSK2297430] | 0% | 24% | 9% | 8% | 1% | 14% | 0% | 0% | 0% | 0% | 1% | 0% | 0% | 11% | 4% | 0% | 0% | 0% | 9% | 0%
6 | Nc1nccc(-c2c(-c3ccc(F)cc3)ncn2C2CCN(CC(F)(F)F)CC2)n1 [SB-236560] | 0% | 18% | 21% | 1% | 0% | 15% | 48% | 18% | 16% | 0% | 10% | 2% | 0% | 0% | 36% | 0% | 27% | 57% | 0% | 0%
7 | NS(=O)(=O)c1cccc(-c2ccc3nccc(-c4cccc(S(N)(=O)=O)c4)c3c2)c1 [GW867253] | 0% | 0% | 0% | 0% | 0% | 14% | 3% | 27% | 0% | 0% | 26% | 0% | 0% | 52% | 64% | 20% | 37% | 29% | 27% | 0%
8 | NS(=O)(=O)c1cccc(-c2ccc3ncc(N4CCOCC4)nc3c2)c1 [GSK1535721] | 12% | 0% | 12% | 11% | 16% | 15% | 0% | 3% | 0% | 30% | 0% | 0% | 19% | 0% | 36% | 0% | 10% | 0% | 1% | 0%
9 | Cc1nnc(-c2ccc3occ(-c4ccc(C(C)O)cc4)c3c2)o1 (centres unmarked) | 4% | 0% | 6% | 10% | 15% | 0% | 23% | 0% | 0% | 12% | 1% | 11% | 73% | 19% | 29% | 6% | 67% | 56% | 41% | 33%
10 | CC(C)Oc1ccc2c(-c3ccnc(Nc4ccc(N5CCN(C)CC5)cc4)n3)cnn2n1 [GW696155] | 70% | 98.3% | 30% | 41% | 53% | 96.3% | 100% | 5% | 0% | 48% | 84% | 0% | 0% | 6% | 70% | 0% | 97.2% | 98.7% | 98.5% | 83%
